Source: PubChem (Sanford-Burnham Center for Chemical Genomics)
tim10-1 inh: growth inhibitors of tim10-1 mutant yeast | S. cerevisiae tim10-1 ts strain growth, BacTiter-Glo, 24 h | inhibition, % at 20 µM | 330,000 compounds, 2.2% hits | AID 463190;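 active = inhibition of at least 40%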;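 also: mutant grown at 25 °C; 0% = DMSO wells with yeast and 100% = wells holding no yeast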
TIM10 inh: growth inhibitors of TIM10 yeast strain. S. cerevisiae TIM10 strain growth, BacTiter-Glo luminescence, 24 h. inhibition, % at 10 µM. 330,000 compounds, 1.4% hits;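 active = inhibition of 40% or more at the single tested concentration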;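 also: wild-type TIM10 isogenic control strain grown at permissive 25 °C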
Mdm2-MdmX inh: inhibitors of human Mdm2/MdmX interaction; O15151+Q00987; SaOS-2 split-luciferase Mdm2/MdmX complementation, luminescence; inhibition, % at 8 µM; 330,000 compounds, 3% hits;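 active = inhibition of at least 50% at 8 µM in the primary screen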
Target sequence (O15151 whole entry, looked up): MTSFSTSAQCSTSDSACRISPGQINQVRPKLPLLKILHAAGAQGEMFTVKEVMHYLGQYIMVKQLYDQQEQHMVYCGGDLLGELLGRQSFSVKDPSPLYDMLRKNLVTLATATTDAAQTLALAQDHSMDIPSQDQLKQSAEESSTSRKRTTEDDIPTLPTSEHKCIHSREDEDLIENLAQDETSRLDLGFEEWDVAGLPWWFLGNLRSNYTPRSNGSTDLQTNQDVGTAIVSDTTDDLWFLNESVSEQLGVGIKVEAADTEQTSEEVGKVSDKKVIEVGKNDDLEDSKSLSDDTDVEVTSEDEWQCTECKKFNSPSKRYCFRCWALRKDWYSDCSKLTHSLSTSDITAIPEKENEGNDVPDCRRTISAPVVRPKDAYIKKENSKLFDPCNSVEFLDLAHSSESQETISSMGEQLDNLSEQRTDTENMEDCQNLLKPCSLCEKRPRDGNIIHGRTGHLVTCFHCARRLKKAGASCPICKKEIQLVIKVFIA
Target sequence (Q00987 whole entry, looked up): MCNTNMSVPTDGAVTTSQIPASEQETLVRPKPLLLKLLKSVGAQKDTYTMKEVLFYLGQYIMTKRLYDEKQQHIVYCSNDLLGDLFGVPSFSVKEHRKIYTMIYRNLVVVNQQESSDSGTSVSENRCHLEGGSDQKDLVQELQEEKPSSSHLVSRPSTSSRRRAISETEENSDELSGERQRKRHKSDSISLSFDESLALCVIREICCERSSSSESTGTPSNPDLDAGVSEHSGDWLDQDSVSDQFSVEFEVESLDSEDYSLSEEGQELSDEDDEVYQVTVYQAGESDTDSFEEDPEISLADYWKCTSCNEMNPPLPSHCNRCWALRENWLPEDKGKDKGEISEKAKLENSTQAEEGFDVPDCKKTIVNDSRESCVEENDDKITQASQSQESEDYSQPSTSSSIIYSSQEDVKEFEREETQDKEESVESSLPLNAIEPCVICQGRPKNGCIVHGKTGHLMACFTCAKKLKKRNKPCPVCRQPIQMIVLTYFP
tim23-1 inh: growth inhibitors of tim23-1 mutant yeast; S. cerevisiae tim23-1 growth, BacTiter-Glo luminescence, 24 h; inhibition, % at 20 µM; 330,000 compounds, 1.3% hits; AID 463212;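 active = growth inhibition of the mutant yeast at or above 50%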;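 also: temperature-sensitive mutant grown at 25 °C; plate controls were DMSO-treated mutant yeast for no effect and medium wells lacking yeast for full effect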
MPTP block: permeability transition pore inhibition; isolated mouse mitochondria, Ca2+ swelling absorbance, 30 min; inhibition, % at 10 µM; 360,000 compounds, 1.4% hits; AID 602449;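 active = inhibition of 50% or more, scaled per plate between neutral and stimulator controls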;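 also: 0% = DMSO wells given calcium and 100% = 1 mM EGTA wells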
tim10-1 conf: confirmation of tim10-1 mutant yeast growth inhibitors; inhibition, % at 20 µM; shares compounds with tim10-1 inh; 7,400 compounds, 56% hits; S. cerevisiae tim10-1 ts strain growth, BacTiter-Glo, 24 h;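 active = inhibition of yeast growth at or above a set limit in either of two repeat tests at 20 µM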;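 also: tim10-1 mutant grown at permissive 25 °C to find synthetic lethal compounds; 0% = DMSO yeast wells and 100% = medium wells without yeast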
tim10 confirm: confirmation of TIM10 yeast growth inhibitors; inhibition, % at 10 µM; 4,600 compounds, 63% hits; shares compounds with TIM10 inh; S. cerevisiae tim10 strain growth, BacTiter-Glo luminescence, 24 h;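 active = inhibition of yeast growth at or above a set limit in either of two replicates at 10 µM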;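 also: this counterscreen used the strain with wild-type TIM10; 0% = yeast with DMSO and 100% = medium wells lacking yeast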
tim23-1 confirm: tim23-1 yeast growth inhibition, confirmed; AID 463218; shares compounds with tim23-1 inh; S. cerevisiae tim23-1 growth, BacTiter-Glo luminescence, 24 h; 4,400 compounds, 83% hits; inhibition, % at 20 µM;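 active = inhibition above about 39% in either of two replicate wells at 20 µM, limit read from the data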;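 also: temperature-sensitive tim23-1 mutant grown at 25 °C; 0% = DMSO wells with yeast and 100% = medium wells without yeast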
Mdm2-MdmX conf: confirmation of human Mdm2/MdmX interaction inhibitors; shares compounds with Mdm2-MdmX inh; Mdm2-MdmX binding, luminescent assay; 10,000 compounds, 55% hits; AID 489028; inhibition, % at 8 µM; in the data active = inhibition above about 40%
Full FLuc ctr: full-length luciferase inhibition in Mdm2/MdmX counter-screen; 6,200 compounds, 77% hits; AID 504607; SaOS-2 full-length luciferase counterscreen, luminescence; inhibition, % at 8 µM; shares compounds with Mdm2-MdmX inh;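 active = mean inhibition at 8 µM reaching about 37%, which flags the compound as non-specific, limit read from the data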;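 also: p53-null SaOS-2 cells with luciferase driven by a doxycycline-inducible promoter; compound on cells about two nights before reading with doxycycline added after day one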
An asterisk follows results filed as active. Rows were chosen to be rich in hits. Some 6.3% of all compounds tested hit in one or more screens of this group.

How did Cn1c2ccccc2c(=O)c2cc(C#CC3(O)CCCCC3)ccc21 do in these assays?
tim10-1 inh: 43.9*; TIM10 inh: -7.3; Mdm2-MdmX inh: 69.0*; tim23-1 inh: -3.1; MPTP block: 0.2; tim10-1 conf: 39.1*; Mdm2-MdmX conf: 52.8*; Full FLuc ctr: 168.7*

How did COc1ccc(C(=O)c2c(C(F)(F)F)oc3c2C(=O)c2ccccc2C3=O)cc1OC do in these assays?
tim10-1 inh: 52.4*; TIM10 inh: 37.8; Mdm2-MdmX inh: 85.7*; tim23-1 inh: 67.0*; MPTP block: 2.9; tim10-1 conf: 40.0*; tim23-1 confirm: 67.9*; Mdm2-MdmX conf: 71.5*; Full FLuc ctr: 6.4

How did CC(C)CC(=O)Nc1cccc2c1C(=O)N(c1ccccc1)C2=O do in these assays?
tim10-1 inh: 29.2; TIM10 inh: 16.2; Mdm2-MdmX inh: 9.4; tim23-1 inh: 42.8; MPTP block: -2.4

What do the screens show for `O=C1N=C(N2CCOCC2)S/C1=C1\C(=O)N(Cc2ccccc2)c2ccccc21`?
tim10-1 inh: 26.6; TIM10 inh: -7.0; Mdm2-MdmX inh: -32.7; tim23-1 inh: 1.6; MPTP block: 6.0

How did O=C1NC[C@@H](CCCCN2C[C@H](Cc3ccccc3)N(Cc3ccccc3)C(=O)C2=O)N(CCc2ccccc2)C1=O do in these assays?
MPTP block: -0.4

How did CN(c1ccccc1)S(=O)(=O)c1ccc(NC(=O)c2nc(S(C)(=O)=O)ncc2Cl)cc1 do in these assays?
tim10-1 inh: 43.4*; TIM10 inh: 18.4; Mdm2-MdmX inh: 98.5*; tim23-1 inh: 26.0; MPTP block: -2.5; tim10-1 conf: -0.9; Mdm2-MdmX conf: 99.8*; Full FLuc ctr: 50.9*

What do the screens show for `CCCCCN(C(=O)CCC(=O)OC(C)C(=O)c1ccc(CC)cc1)c1c(N)n(CCCC)c(=O)[nH]c1=O` (stereo unspecified)?
MPTP block: -0.5

Results for CC1CCCCN1C(=S)NC(=O)c1ccco1 (stereo unspecified) ?
tim10-1 inh: 13.9; TIM10 inh: -5.8; Mdm2-MdmX inh: -8.1; tim23-1 inh: 11.0; MPTP block: -0.9

Results for C/C1=C\CCC2C(/C=C(\C)CC1)OC(=O)C2CN1CCCCC1 (stereo unspecified) ?
tim10-1 inh: 40.5*; TIM10 inh: 29.8; Mdm2-MdmX inh: 59.8*; tim23-1 inh: 34.9; MPTP block: -0.7; tim10-1 conf: 43.1*; Mdm2-MdmX conf: 34.8

Results for COc1ccc(OCC(=O)Nc2ccc(N3CCOCC3)c(Cl)c2)cc1 ?
tim10-1 inh: 17.1; TIM10 inh: 10.9; Mdm2-MdmX inh: -13.3; tim23-1 inh: 26.3; MPTP block: -2.3

How did Brc1cc(Br)c2ncnc(N3CCCCC3)c2c1 do in these assays?
tim10-1 inh: 45.7*; TIM10 inh: 2.4; Mdm2-MdmX inh: 88.7*; tim23-1 inh: 47.5; MPTP block: 1.1; tim10-1 conf: 12.4; Mdm2-MdmX conf: 63.9*; Full FLuc ctr: 27.7

How did COC(=O)/C(=C1/Oc2cc(C)oc(=O)c2S1)C(F)(F)F do in these assays?
tim10-1 inh: 57.0*; TIM10 inh: 41.2*; Mdm2-MdmX inh: 100.2*; tim23-1 inh: 62.1*; MPTP block: 0.5; tim10-1 conf: 38.9*; tim10 confirm: 41.0*; tim23-1 confirm: 68.8*; Mdm2-MdmX conf: 99.8*; Full FLuc ctr: 51.0*

Results for Cc1nc(N)sc1-c1csc(Nc2cccc(O)c2)n1 ?
tim10-1 inh: -0.8; TIM10 inh: -1.1; Mdm2-MdmX inh: -17.9; tim23-1 inh: 6.7; MPTP block: -1.5

How did CN(CC(=O)Nc1cccc(F)c1)C(=O)c1cccc(S(=O)(=O)N2CCN(c3ccc(F)cc3)CC2)c1 do in these assays?
MPTP block: 1.4

Results for COc1ccc(-c2oc3c(c2C#CCCCCO)C(OCCO)CC3)cc1 (stereo unspecified) ?
MPTP block: -1.6

How did C=CC(=O)N=c1sc2ccccc2n1-c1ccccc1 do in these assays?
tim10-1 inh: 50.9*; TIM10 inh: 33.0; Mdm2-MdmX inh: 82.3*; tim23-1 inh: 52.9*; MPTP block: 0.1; tim10-1 conf: 25.0; tim23-1 confirm: 14.9; Mdm2-MdmX conf: 80.3*; Full FLuc ctr: 37.1*

What do the screens show for `Cc1onc(-c2ccccc2Cl)c1C(=O)O/N=C(\N)c1ccccc1`?
tim10-1 inh: 49.0*; TIM10 inh: 54.6*; Mdm2-MdmX inh: 100.3*; tim23-1 inh: 32.4; MPTP block: 1.8; tim10-1 conf: 63.1*; tim10 confirm: 44.9*; Mdm2-MdmX conf: 92.1*; Full FLuc ctr: 112.1*

Results for c1ccc(-c2noc(-c3ccc4c(c3)OCO4)n2)nc1 ?
tim10-1 inh: 49.5*; TIM10 inh: 34.3; Mdm2-MdmX inh: 83.0*; tim23-1 inh: 51.5*; MPTP block: 0.4; tim10-1 conf: 39.9*; tim23-1 confirm: 59.8*; Mdm2-MdmX conf: 85.6*; Full FLuc ctr: 29.3

What do the screens show for `O=C(Nc1ccc(N2CCN(C(=O)c3ccccc3F)CC2)cc1)c1cncc(Br)c1`?
tim10-1 inh: 45.5*; TIM10 inh: 12.7; Mdm2-MdmX inh: 62.6*; tim23-1 inh: 35.2; MPTP block: 1.5; tim10-1 conf: 30.8*; Mdm2-MdmX conf: 61.6*; Full FLuc ctr: 20.6

Results for Cc1ccc(C(=O)N2CCc3ccccc3C2)cc1S(=O)(=O)N1CCOCC1 ?
tim10-1 inh: 27.8; TIM10 inh: 11.8; Mdm2-MdmX inh: -9.8; tim23-1 inh: 30.7; MPTP block: 0.7

What do the screens show for `O=C(/C=C/c1cccc(Cl)c1)c1ccc([N+](=O)[O-])o1`?
tim10-1 inh: 93.9*; TIM10 inh: 96.5*; Mdm2-MdmX inh: 100.3*; tim23-1 inh: 95.0*; MPTP block: -1.9; tim10-1 conf: 96.1*; tim10 confirm: 98.7*; tim23-1 confirm: 98.8*; Mdm2-MdmX conf: 99.8*; Full FLuc ctr: 51.4*

Results for COc1ccc(OCC(=O)Nc2ccccc2N2CCN(C)CC2)cc1 ?
tim10-1 inh: 10.6; TIM10 inh: -18.3; Mdm2-MdmX inh: 0.8; tim23-1 inh: 10.1; MPTP block: 0.0

What do the screens show for `CCc1nc2c(c(=O)c3ccccc3n2C)c(=O)n1C1CCCCCC1`?
tim10-1 inh: 40.5*; TIM10 inh: -2.1; Mdm2-MdmX inh: 51.7*; tim23-1 inh: 45.1; MPTP block: 3.1; tim10-1 conf: 11.2; Mdm2-MdmX conf: 76.1*; Full FLuc ctr: 80.7*

Results for CCN(Cc1ccccc1)S(=O)(=O)c1ccc(C(=O)N(CCCN(C)C)c2nc3cc(C)cc(C)c3s2)cc1 ?
tim10-1 inh: 51.9*; TIM10 inh: -0.6; Mdm2-MdmX inh: 97.7*; tim23-1 inh: 24.6; MPTP block: 46.1; tim10-1 conf: -4.6; Mdm2-MdmX conf: 54.6*; Full FLuc ctr: 67.5*
